Reference: PubChem BioAssay (EPA / NIEHS)
Records with an inconclusive call do not appear. Active and inactive are the calls of the source. The calls were made as follows, unless noted: active = hit-call score of the fitted dose curve at least 0.9, where 1 is the maximum; inconclusive = response in the unintended direction; inactive = score below 0.9.

Read-out: not listed separately
Test: BSK_3C_Proliferation: Cell Proliferation Assessment in the BioMAP Diversity Plus: 3C Assay (AID 2283006; active = hit-call score of the fitted dose curve at least 0.9, where 1 is the maximum; inactive = score below 0.9;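 as to AC50: potency may reflect either rise or fall in cell number versus DMSO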)
Details: primary human endothelial cells (HUVEC)
In short: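 Proliferation of human vascular endothelial primary cells after 48 h dosing, quantified as SRB-stained protein at 560 nm relative to DMSO.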
With `IC(I)I` the outcome was “inactive”.
For `O=CN1CCOCC1`, the outcome was “inactive”.
For `COc1ccc(OC)c(N=Nc2c(O)ccc3ccccc23)c1`, the AC50 was 12.6 µM (active).
In the case of `CCCCCC(C=O)=Cc1ccccc1`, the AC50 is reported as 30.8 µM (active).
With `c1ccc(CCc2ccccc2)cc1` the AC50 was 22.7 µM (active).
In the case of `CCCCN(CCCC)C(=O)N(CCCC)CCCC`, the AC50 is reported as 4.03 µM (active).
In the case of `CCC(C)c1cc([N+](=O)[O-])cc([N+](=O)[O-])c1OC(=O)OC(C)C` (configuration not stated), the AC50 is reported as 5.44 µM (active).
In the case of `COc1cc(Cl)c(OC)cc1N`, the outcome is reported as “inactive”.
For `C=C(C)C(=O)OCCOCCOCCOCCOC(=O)C(=C)C`, the outcome was “inactive”.
With `O=C1OC2(c3ccccc31)c1ccc(O)c(Br)c1Oc1c2ccc(O)c1Br` the AC50 was 9.61 µM (active).
With `c1ccc(Oc2ccccc2)cc1` the AC50 was 31.2 µM (active).
For `CN(C)C(=S)SC(=S)N(C)C`, the AC50 was 19.9 µM (active).

Target: Peroxisome proliferator-activated receptor gamma (Homo sapiens) (UniProt P37231)
Sequence (P37231 whole entry, looked up): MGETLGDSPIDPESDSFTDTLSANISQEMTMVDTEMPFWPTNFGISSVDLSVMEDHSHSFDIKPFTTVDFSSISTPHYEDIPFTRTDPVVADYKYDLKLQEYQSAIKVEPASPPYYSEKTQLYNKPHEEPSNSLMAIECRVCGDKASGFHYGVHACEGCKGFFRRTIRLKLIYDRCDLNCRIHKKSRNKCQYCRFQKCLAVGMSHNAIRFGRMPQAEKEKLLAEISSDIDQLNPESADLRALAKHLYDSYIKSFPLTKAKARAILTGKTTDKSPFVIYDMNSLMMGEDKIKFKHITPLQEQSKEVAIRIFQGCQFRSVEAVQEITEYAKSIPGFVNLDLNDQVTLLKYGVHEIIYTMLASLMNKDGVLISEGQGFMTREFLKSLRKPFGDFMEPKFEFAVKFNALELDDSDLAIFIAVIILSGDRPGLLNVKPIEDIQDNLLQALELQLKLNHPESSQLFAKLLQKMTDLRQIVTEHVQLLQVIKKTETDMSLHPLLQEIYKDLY
Test: ATG_PPARg_TRANS: Attagene TRANS-FACTORIAL HepG2 Assay for human Peroxisome Proliferator-activated Receptor-gamma (PPARg) (AID 2283007)
Details: not given
In short: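 Human hepatoma HepG2, transient MRTU transfection, 24 h treatment. mRNA reporter signal by RT-PCR plus capillary electrophoresis, fluorescence detection; fitted for increase over DMSO negative control.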
In the case of `Nc1ccc(N)c2c1C(=O)c1ccccc1C2=O`, the AC50 is reported as 11.3 µM (active).
In the case of `IC(I)I`, the outcome is reported as “inactive”.
With `O=CN1CCOCC1` the outcome was “inactive”.
With `COc1ccc(OC)c(N=Nc2c(O)ccc3ccccc23)c1` the outcome was “inactive”.
In the case of `CCCCCC(C=O)=Cc1ccccc1`, the AC50 is reported as 27.6 µM (active).
With `NC(=S)NNC(N)=S` the outcome was “inactive”.
With `O=C(O)c1ccc(O)cc1` the outcome was “inactive”.
For `C[C@H]1O[C@@H](O[C@H]2[C@@H](O)C[C@H](O[C@H]3[C@@H](O)C[C@H](O[C@H]4CC[C@@]5(C)[C@H](CC[C@@H]6[C@@H]5C[C@@H](O)[C@]5(C)[C@@H](C7=CC(=O)OC7)CC[C@]65O)C4)O[C@@H]3C)O[C@@H]2C)C[C@H](O)[C@@H]1O`, the outcome was “inactive”.
In the case of `CCCCCCC(O)CCCCCCCCCCC(=O)O` (configuration not stated), the AC50 is reported as 14.2 µM (active).
For `c1ccc(CCc2ccccc2)cc1`, the outcome was “inactive”.
With `CCCCN(CCCC)C(=O)N(CCCC)CCCC` the AC50 was 15.9 µM (active).
For `CCC(C)c1cc([N+](=O)[O-])cc([N+](=O)[O-])c1OC(=O)OC(C)C` (configuration not stated), the AC50 was 0.774 µM (active).
For `COc1cc(Cl)c(OC)cc1N`, the outcome was “inactive”.
For `CCc1cc(Cc2cc(CC)cc(C(C)(C)C)c2O)c(O)c(C(C)(C)C)c1`, the AC50 was 7.31 µM (active).
With `C[Si]1(C)O[Si](C)(C)O[Si](C)(C)O1` the outcome was “inactive”.
With `C/C=C(\C)C(=O)OCCc1ccccc1` the outcome was “inactive”.
For `O=C1OC2(c3ccccc31)c1ccc(O)c(Br)c1Oc1c2ccc(O)c1Br`, the outcome was “inactive”.
For `Nc1ccc2cc(S(=O)(=O)O)cc(O)c2c1N=Nc1ccccc1C(F)(F)F`, the outcome was “inactive”.
In the case of `C=Cc1ccncc1`, the AC50 is reported as 77.4 µM (active).
In the case of `CCCCCCCC(=O)OCC(O)CO` (configuration not stated), the outcome is reported as “inactive”.
In the case of `CCCCCCCC/C=C\CCCCCCCC(=O)OCC`, the AC50 is reported as 50.5 µM (active).
In the case of `NCCNc1cccc2ccccc12`, the AC50 is reported as 125 µM (active).
With `CCCCCCCCCCCCS(=O)(=O)Cl` the AC50 was 25 µM (active).
With `Cc1ccc(S(=O)(=O)Oc2ccc(N=Nc3ccc(-c4ccc(N=Nc5c(O)ccc6cc(S(=O)(=O)O)cc(S(=O)(=O)O)c56)c(C)c4)cc3C)cc2)cc1` the AC50 was 18.3 µM (active).
For `CN(C)C(=S)SC(=S)N(C)C`, the AC50 was 20.9 µM (active).

Target: Nuclear receptor subfamily 1 group I member 2 (Homo sapiens) (UniProt O75469)
Sequence (O75469 whole entry, looked up): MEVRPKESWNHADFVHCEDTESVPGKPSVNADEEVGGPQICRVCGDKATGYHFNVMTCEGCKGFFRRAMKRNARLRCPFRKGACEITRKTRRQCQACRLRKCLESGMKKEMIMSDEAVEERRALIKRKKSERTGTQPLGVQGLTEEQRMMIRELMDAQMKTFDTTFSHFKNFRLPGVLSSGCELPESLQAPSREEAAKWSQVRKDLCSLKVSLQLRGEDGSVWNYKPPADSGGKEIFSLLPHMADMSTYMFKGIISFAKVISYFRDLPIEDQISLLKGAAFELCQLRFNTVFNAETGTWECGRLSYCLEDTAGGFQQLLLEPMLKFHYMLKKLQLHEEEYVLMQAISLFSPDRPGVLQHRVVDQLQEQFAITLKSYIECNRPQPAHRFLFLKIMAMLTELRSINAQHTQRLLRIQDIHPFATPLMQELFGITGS
Test: ATG_PXR_TRANS: Attagene TRANS-FACTORIAL HepG2 Assay for human Pregnane X Receptor (PXR) (AID 2283008)
Details: not given
In short: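 Measures mRNA induction of a GAL4-UAS-driven reporter in human HepG2 cells transiently expressing PXR fused to Gal4, following 24 h treatment. DMSO served as negative control and baseline.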
For `Cc1ncc([N+](=O)[O-])n1CCO`, the outcome was “inactive”.
In the case of `Nc1ccc(N)c2c1C(=O)c1ccccc1C2=O`, the outcome is reported as “inactive”.
With `IC(I)I` the outcome was “inactive”.
In the case of `O=CN1CCOCC1`, the outcome is reported as “inactive”.
With `COc1ccc(OC)c(N=Nc2c(O)ccc3ccccc23)c1` the AC50 was 4.23 µM (active).
With `CCCCCCCCCCCCCC(=O)OCC(O)CO` (configuration not stated) the outcome was “inactive”.
In the case of `CCCCCC(C=O)=Cc1ccccc1`, the outcome is reported as “inactive”.
In the case of `CN(C)c1ccncc1`, the outcome is reported as “inactive”.
With `O=C(O)c1ccc(O)cc1` the outcome was “inactive”.
For `C[C@H]1O[C@@H](O[C@H]2[C@@H](O)C[C@H](O[C@H]3[C@@H](O)C[C@H](O[C@H]4CC[C@@]5(C)[C@H](CC[C@@H]6[C@@H]5C[C@@H](O)[C@]5(C)[C@@H](C7=CC(=O)OC7)CC[C@]65O)C4)O[C@@H]3C)O[C@@H]2C)C[C@H](O)[C@@H]1O`, the outcome was “inactive”.
With `CCCCC(CC)COC(C)=O` (configuration not stated) the outcome was “inactive”.
For `CCCCCCC(O)CCCCCCCCCCC(=O)O` (configuration not stated), the outcome was “inactive”.
With `c1ccc(CCc2ccccc2)cc1` the AC50 was 31.6 µM (active).
With `CCCCN(CCCC)C(=O)N(CCCC)CCCC` the AC50 was 0.445 µM (active).
For `CCC(C)c1cc([N+](=O)[O-])cc([N+](=O)[O-])c1OC(=O)OC(C)C` (configuration not stated), the AC50 was 1.58 µM (active).
With `COc1cc(Cl)c(OC)cc1N` the outcome was “inactive”.
In the case of `CCc1cc(Cc2cc(CC)cc(C(C)(C)C)c2O)c(O)c(C(C)(C)C)c1`, the AC50 is reported as 0.028 µM (active).
In the case of `C[Si]1(C)O[Si](C)(C)O[Si](C)(C)O1`, the outcome is reported as “inactive”.
For `C/C=C(\C)C(=O)OCCc1ccccc1`, the AC50 was 25.1 µM (active).
In the case of `C=C(C)C(=O)OCCOCCOCCOCCOC(=O)C(=C)C`, the outcome is reported as “inactive”.
In the case of `O=C1OC2(c3ccccc31)c1ccc(O)c(Br)c1Oc1c2ccc(O)c1Br`, the AC50 is reported as 57 µM (active).
For `OCc1ccc(Cl)cc1Cl`, the outcome was “inactive”.
For `Nc1ccc2cc(S(=O)(=O)O)cc(O)c2c1N=Nc1ccccc1C(F)(F)F`, the outcome was “inactive”.
For `C=Cc1ccncc1`, the outcome was “inactive”.
For `COC(C)(C)CCO`, the outcome was “inactive”.
With `CCCCCCCC(=O)OCC(O)CO` (configuration not stated) the outcome was “inactive”.
With `CCCCCCCC/C=C\CCCCCCCC(=O)OCC` the outcome was “inactive”.
For `NCCNc1cccc2ccccc12`, the outcome was “inactive”.
With `c1ccc(Oc2ccccc2)cc1` the outcome was “inactive”.
With `Cc1ccc(S(=O)(=O)Oc2ccc(N=Nc3ccc(-c4ccc(N=Nc5c(O)ccc6cc(S(=O)(=O)O)cc(S(=O)(=O)O)c56)c(C)c4)cc3C)cc2)cc1` the outcome was “inactive”.
